Assay results from PubChem BioAssay (NCI).
This is part of a sample that, as a whole, favours compounds with a hit. Of some 79,000 tested, about 15% had one in any assay. Active and inactive are the calls of the source. Rule as the data show it: active = growth inhibition above about 70%; inactive = the rest.

Test: NCI Yeast Anticancer Drug Screen. Data for the rad14 strain (AID 159);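 also: 0% = growth of vehicle-treated control cultures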
Settings: S. cerevisiae rad14 strain growth inhibition, stronger effect = higher value
Protocol: Growth inhibition of yeast strains with defined genetic alterations is measured as a screen for potential anti-cancer activity. Selected strains with alterations in DNA damage repair or cell cycle control were exposed to compounds and growth inhibition was measured relative to vehicle treated controls. The strain used in this assay is rad14

Measured: growth inhibition

O/N=C\c1c(O)ccc2ccccc12
inactive: at 1.2 µM -1% | at 3.7 µM 0% | at 11.0 µM 7% | at 33.0 µM 39%
active: at 100.0 µM 75%

NC1CCCCC1N.Nc1c(N=Nc2ccc(-c3ccc(N=Nc4cc(S(=O)(=O)[O-])c5ccccc5c4N)cc3)cc2)cc(S(=O)(=O)[O-])c2ccccc12.[OH3+].[OH3+].[Pt+4]
active: at 11.0 µM 85% | at 33.0 µM 94% | at 100.0 µM 81%
inactive: at 1.2 µM 2% | at 3.7 µM 13%

COc1cc(/C=C2\NC(=O)N(/C=C3\C(=O)Oc4ccccc4C3=O)C2=O)ccc1O
inactive: at 1.2 µM -2% | at 3.7 µM -2% | at 11.0 µM 3% | at 33.0 µM 64%
active: at 100.0 µM 93%

CN(C)Cc1cc(N=Nc2ccc(Cl)cc2)ccc1OC(=O)c1ccccc1
inactive: at 1.2 µM -1% | at 3.7 µM -2% | at 11.0 µM 1% | at 33.0 µM 14% | at 100.0 µM 51%

CN1C(=O)c2ccc3ccccc3c2C1=O
inactive: at 1.2 µM 3% | at 3.7 µM 8% | at 11.0 µM 20% | at 33.0 µM 32% | at 100.0 µM 43%

CCCCN(CCCC)C(=O)/C=C/c1ccccc1
inactive: at 1.2 µM -1% | at 3.7 µM -9% | at 11.0 µM -3% | at 33.0 µM 23% | at 100.0 µM 65%

Cc1c2cccc(Sc3ccccc3)c2c2c3c(cccc13)[S+](c1ccccc1)C2 (stereo not given)
inactive: at 1.2 µM -1% | at 3.7 µM 17%
active: at 11.0 µM 98% | at 33.0 µM 96% | at 100.0 µM 90%

COc1c(O)c(C=O)c(Br)c(C=O)c1O
inactive: at 1.2 µM 1% | at 3.7 µM 4% | at 11.0 µM 11% | at 33.0 µM 42%
active: at 100.0 µM 83%
